The whole screen tested about 270,000 compounds, of which about 5,800 (2.1%) were called active. Inconclusive results (about 16%) are left out. Calls follow the shape of the dose curve; as a rule, active = well fitted inhibition curve with a large enough effect; inconclusive = small, poorly fitted or top-dose-only effect; inactive = flat fitted curve, though single readings scatter. The sample as a whole holds a higher share of actives than the screen did.
Biological target: Microtubule-associated protein tau (Homo sapiens) (UniProt P10636)
Experiment: qHTS for Inhibitors of Tau Fibril Formation, Thioflavin T Binding; also: nearly all actives have a fitted effect of over 55% in size
Conditions: recombinant tau K18 P301L (four-repeat tau fragment), heparin-induced fibrillization, ThT fluorescence; series mostly up to 57.4 µM
Method in brief: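 Tau K18 P301L fragment (15 uM unlabeled plus 0.24 uM Alexa 594-labeled) in 100 mM sodium acetate pH 7 with compound, fibrillization induced by 20 uM heparin for 6 hr at 37 C. Thioflavin T (30 uM) added, fluorescence read after 1 hr (ex 450, em 510 nm).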
Potency is read from the fitted curve at half-maximal effect.

Microtubule-associated protein tau (Homo sapiens), sequence (P10636 561-689 P618L limits assumed): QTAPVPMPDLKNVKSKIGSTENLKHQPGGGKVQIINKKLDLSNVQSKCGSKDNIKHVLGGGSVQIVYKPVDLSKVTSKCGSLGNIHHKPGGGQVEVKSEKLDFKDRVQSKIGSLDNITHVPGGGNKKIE

Potency, inactive:
CCc1cccc(C)c1NS(=O)(=O)c1ccc(-c2cc(C)no2)s1, COC(=O)c1ccccc1NC(=O)C(Cc1ccccc1)N1Cc2ccccc2C1=O (stereo unspecified), COc1cc2c(cc1OC)C(COc1ccc(F)cc1)N(C(=O)c1ccccc1F)CC2 (stereo unspecified), COc1cc(/C=N/NC(=O)c2ccccc2)ccc1OS(=O)(=O)c1ccccc1, CCOc1ccc(OCC)c(NC(=O)CN(c2ccc(C)cc2)S(=O)(=O)c2c(C)n[nH]c2C)c1, O=C(Nc1cccc2ncccc12)c1ccc(-c2ccc(Cl)cc2Cl)o1, Cc1ccc(NC(=O)Nc2ccccc2)c(Br)c1, CCCCC(C(=O)OCC(=O)c1ccc(OC)cc1)N1C(=O)c2ccccc2C1=O (stereo unspecified), Cc1ccc(Nc2ccc3cc(S(=O)(=O)N4CCCCC4)ccc3n2)cc1F, CC(=O)N(C)c1ccc(NC(=O)C(F)(F)F)cc1, O=C(Nc1c2c(nc3ccccc13)CCCC2)c1ccccc1Br, Cc1ccc(NC(=O)Cn2cnc3nc4c(cc3c2=O)CCCC4)cc1Cl, COc1cc(Cl)c(C)cc1Nc1nnc(-n2nc(C)cc2C)c2ccccc12, COc1ccc(CCNc2nc(-c3ccc(Cl)cc3)cc(C(F)(F)F)n2)cc1OC, O=C(NC1(C(F)(F)F)N=C(c2ccccc2)N(C2CCCCC2)C1=O)c1ccccc1F (stereo unspecified), N/C(=N\OC(=O)Cc1ccccc1[N+](=O)[O-])c1ccc(Br)cc1, COc1ccccc1NC(=O)C1=C(C)Nc2nc(SCC(=O)c3ccc(C)cc3)nn2C1c1ccccc1C (stereo unspecified), Cc1ccc(Cn2c(=O)n(-c3ccc(C)cc3)c(=O)c3c2c2cc(C)ccc2n3C)cc1, Cc1nc2cc(NC(=O)CSc3nc4c(C)cccc4cc3C#N)ccc2s1, CC(=O)c1ccc(NC(=O)CCc2nc(-c3ccc(C)cc3)no2)cc1, COc1ccccc1N1CCN(c2ncnc3onc(-c4ccc(F)cc4)c23)CC1, O=C(NCC(c1ccc(Cl)cc1)N1CCOCC1)c1ccccc1F (stereo unspecified), O=C1OC(NC(=O)c2ccccc2)C(N2CCOCC2)=C1Cl (stereo unspecified), Cc1cccc(S(=O)(=O)c2cn(Cc3ccccc3)c3cc(N4CCOCC4)c(F)cc3c2=O)c1, COc1ccc(C2=NN(c3ccccc3)C(c3cccs3)C2)cc1 (stereo unspecified), COc1cc(Cl)c(NC(=O)CC(C)S(=O)(=O)c2cc3c(cc2C)NC(=O)CO3)c(OC)c1 (stereo unspecified), Cc1cc(OCC(=O)Nc2ncn[nH]2)c(C)c(C)c1Br, CN(C)CCCN(C(=O)COc1ccccc1)c1nc2c(Cl)cccc2s1, COC(=O)CC1Oc2ccccc2-n2cc(-c3ccccc3)nc21 (stereo unspecified), COCCNc1ncnc2c1c(-c1ccccc1)cn2-c1ccc(C)c(Cl)c1, Cc1ccc(Cl)cc1N1CCN(C(=O)c2cccn3c(=O)c4cc(Cl)ccc4nc23)CC1, Cc1ccccc1CCNC(=O)C1CCN(c2nc3ccccc3nc2C(F)(F)F)CC1, CCOC(=O)C1CCCN(C(=O)Cn2ncc3c(C)n(Cc4ccc(F)cc4)c(C)c3c2=O)C1 (stereo unspecified), O=C(Cc1ccccc1)Nc1sc2c(c1C(=O)Nc1ccc(Br)cc1)CCC2, Fc1cc(F)c2nc(Nc3nc4c(F)cccc4s3)sc2c1, O=C1CSC2(C(=O)N(Cc3ccccc3)c3ccccc32)N1c1cccc(F)c1 (stereo unspecified), CCOC(=O)c1c(N)sc(C(C)=O)c1C, COc1ccc(CNC(=O)CSc2n[nH]c(-c3ccc(F)cc3)n2)cc1, Cc1ccc(Nc2c(-c3ccc(C)s3)nc3ccccn23)cc1, Cc1cccc(N2CCN(S(=O)(=O)c3ccc4[nH]c5c(c4c3)CCCCC5)CC2)c1C, COc1ccc(CCNC(=O)c2ccc3c(c2)sc2nc(-c4ccc(C)cc4)cn23)cc1OC, Cc1ccc2nc(/C(C#N)=C/c3ccc(-c4ccc(C(=O)OC(C)C)cc4)o3)[nH]c2c1, Cc1cc(C)c(NC(=O)CSc2nc3nccnc3c(=O)n2CCc2c[nH]c3ccccc23)c(C)c1, COC(=O)CC1=NN(c2ccccc2)C(=O)C1, COc1ccccc1NC(=O)c1cc(C2CC2)nc2c1c(C)nn2-c1ccc(C)cc1, COc1ccc(-c2nc(Cn3c(=O)cc(C)c4c(C)nn(-c5ccccc5)c43)c(C)o2)c(OC)c1, CCOc1ccccc1C(=O)NCC(c1ccc(N(C)C)cc1)N1CCCC1 (stereo unspecified), CCN1C(=O)/C(=C2/Sc3ccccc3N2CCCS(=O)(=O)O)SC1=S, COc1ccc(NC(=O)N2CCCn3nc(C)cc32)cc1OC, Cc1ccc(S(=O)(=O)c2cn(Cc3ccccc3)c3cc(N4CCCC4)c(F)cc3c2=O)c(C)c1, O=C(CSc1nc2ccccc2s1)Nc1ccc(C(=O)O)cc1, O=Cc1cn(Cc2ccccc2)nc1-c1cccnc1, CCn1cc(C(=O)NCCc2ccccc2)c(=O)c2cc(S(=O)(=O)N3CCCCCC3)ccc21, O=C(N/N=C/c1ccc2c(c1)OCO2)c1ccc(Cn2cc([N+](=O)[O-])cn2)o1, COc1ccc(CCNC(=O)c2nn(C)c3c2CSc2ccccc2-3)cc1OC, Cc1nc2ccccc2cc1O, Cc1cccc(C(=O)N2CCc3cc(CNC(=O)Cc4ccc(F)cc4)ccc32)c1, O=C(Nc1cccc([N+](=O)[O-])c1)Nc1ccc(Cl)cn1, CC(C)c1ccc(C2C(C#N)=C(N)Oc3c2oc(CO)cc3=O)cc1 (stereo unspecified), Cc1cc(C)c2nc(NC(=O)c3ccc4c(c3)OCO4)sc2c1, Oc1c(C(c2ccccc2Cl)N2CCOCC2)sc2nc(-c3ccco3)nn12 (stereo unspecified), COc1ccccc1N1CCN(C(CNC(=O)C(=O)NCc2ccc(C)cc2)c2cccnc2)CC1 (stereo unspecified), CC(=O)N1CCCc2cc(S(=O)(=O)Nc3ccc(Cl)cc3F)ccc21, O=C(CSC1=NCCS1)Nc1nc(-c2ccccc2)cs1, Cc1ccc(CCNC(=O)c2ccc(CNS(=O)(=O)c3ccc(C)cc3)cc2)cc1, CCOC(=O)c1c(C)oc2nc(C)nc(N(CC(C)C)CC(C)C)c12, Cc1ccc(C)c(S(=O)(=O)n2nc(C)c(S(=O)(=O)N3CCC(C)CC3)c2C)c1, COc1ccc(SCc2cc(=O)c3ccc(C)c(C)c3[nH]2)cc1, O=C(c1ccc(Cl)cc1)c1ccc(OCC(O)CN2CCCCC2)cc1 (stereo unspecified), CCOC(=O)C1CCC(CN(Cc2ccc(OC)cc2)S(=O)(=O)c2ccc(F)c(C(=O)Nc3cc(C)ccc3C)c2)CC1 (stereo unspecified), CCOC(=O)c1c(NC(=O)CCC(=O)NCc2ccco2)sc2c1CCCC2, O=S(=O)(NCCS(=O)(=O)N1CCN(c2ccccc2)CC1)c1ccc(Cl)cc1, CCOC(=O)c1[nH]c(C)c(CCC(=O)NCc2ccccc2C)c1C, CCN1CCN(c2ccc([N+](=O)[O-])cc2C(=O)c2ccc(Cl)cc2)CC1, O=c1[nH]c2c(c(=O)n1Cc1ccccc1)CCC2, CCOC(=O)Cn1c(=O)n(-c2ccccc2OC)c2nc(-c3cccc(F)c3)nc(C(N)=O)c21, CNC(=O)c1ccc(-c2nc(CN3CCc4ccccc43)c(C)o2)cc1, O=C(NCc1cccnc1)C(=O)NCC(c1cccnc1)N1CCN(c2ccccc2)CC1 (stereo unspecified), CCOC(=O)c1c(S(=O)(=O)N2CCC(C(=O)NCc3ccccc3OC)CC2)c(C)n(C)c1C

Potency, active:
CCOc1ccc2nc(NC(=O)c3cc([N+](=O)[O-])ccc3N3CCOCC3)sc2c1 3.16 µM, O=C1C(Cl)=C(N2CCOCC2)C(=O)N1c1ccccc1 12.6 µM, N#CC1=C(N)Oc2c(sc3ccccc23)C1c1ccco1 (stereo unspecified) 15.8 µM, Oc1ccc(/C=N/Nc2nc(-c3ccccc3F)nc3ccccc23)c(O)c1 4.47 µM, COc1cccc2sc(NNC(=O)c3nc4ccccc4s3)nc12 7.94 µM, CCOc1ccc(C(=O)/C=C/c2cn(CC(O)CN3CCCCCC3)c3ccccc23)cc1 (stereo unspecified) 12.6 µM, O=C1CSC(=S)N1/N=C/c1ccc(O)c([N+](=O)[O-])c1 6.31 µM, Cc1ccc(Cl)cc1NC(=O)C(C)n1nnc2sc(-c3ccccc3)cc2c1=O (stereo unspecified) 17.8 µM, COc1c(O)ccc2c1CN1CCc3cc4c(cc3C1C2)OCO4 (stereo unspecified) 22.4 µM, CCOc1cccc(/C=N/N2C(=O)CSC2=S)c1O 22.4 µM, Cc1ccc(NC(=O)c2c(NC(=O)CCC(=O)O)sc3c2CCCCC3)cc1 25.1 µM, CCCCN=C1C([N+](=O)[O-])=CC=C2C1=NC1(CCCCC1)N2O 8.91 µM, COc1cccc(C(=O)Nc2ccc(N3CCCC3)cc2)c1 14.1 µM, CNC(=O)c1c(NC(NC(=O)c2ccco2)C(=O)c2ccc(Cl)cc2)sc2c1CCCC2 (stereo unspecified) 25.1 µM, COC(=O)c1[nH]c2ccc(Br)cc2c1NC(=O)Oc1ccccc1 15.8 µM, C/C(=C\c1ccccc1)C1NC(=O)c2c(sc3c2CCCC3)N1 (stereo unspecified) 3.55 µM, O=[N+]([O-])c1cc(Br)c(O)c(/C=N/Nc2nc3ccccc3s2)c1 4.47 µM, O=C(NN=C1CCC(=NNC(=O)c2cccnc2)CC1)c1cccnc1 39.8 µM, COC(=O)C1=C(C)N(C(C)c2ccccc2)C(=O)/C1=C\c1ccco1 (stereo unspecified) 22.4 µM, CCN(CC)c1ccc(/C=N/NC(=O)c2cnccn2)c(O)c1 5.62 µM, Nc1ccc(N=Nc2ccccc2Cl)c(N)n1 2 µM, CCc1ccc(NC(=O)c2sc3nc4c(cc3c2N)CN(CC)CC4)cc1 10 µM

Source: PubChem BioAssay AID1460 (National Center for Advancing Translational Sciences (NCATS), 2008)
